Laboratory results as given in PubChem BioAssay.

assay: basal RPMI8226 mitochondrial membrane potential changes, profiling panel, cell-based, JC-1 fluorescence, 24 h, 100 nL compound (AID 1169); conditions: RPMI8226 myeloma, JC-1 mitochondrial potential fluorescence, higher = more signal; also: test concentration not given here

SMILES	z-score
COCCOC(=O)N1C(=O)[C@@]2(c3ccccc31)[C@H](C(=O)N1CCN(c3ncccn3)CC1)[C@H]1C(=O)O[C@H](c3ccccc3)[C@H](c3ccccc3)N1[C@@H]2c1ccccc1OCCO	-0.248
Cc1ccc(C(C)CC(O)C2C=CC3C(=O)N(C)C(=O)C3N2Nc2ccccc2)o1 (stereo not given)	0.347
CC1CC/C=C\[C@H]2OC34C=CCN(CCN5CCOCC5)C(=O)[C@H]3N(CCCO)C(=O)[C@@H]4C2C(=O)O1 (stereo not given in full)	0.741
CCCNC(=O)[C@@]1(c2ccc([N+](=O)[O-])cc2)CC(=O)N(C(C)C)[C@@H]1c1ccc(CO)cc1	0.195
C=C(COC)/C(=C/C[C@H](OC(C)=O)c1ccccc1OCCO)c1cc(C(=O)OC)ccc1OC	0.0983
CC(C)C(=C=CC[C@H](O)c1ccccc1OCCO)C[C@H](O)COCc1ccccc1	-0.823
CCCC[C@H]1OB(O)C[C@H]2C1=C(COc1ccccc1)C[C@H]1C(=O)C=CC(=O)[C@H]12	-0.431
Cc1ccc(N2C(=O)c3ccccc3[C@](C)(C(=O)NCCCN(C)C)[C@@H]2c2ccc(CO)cc2)nc1	-0.884
CCCCC(O)C1C=CC2C(=O)N(c3ccccc3)C(=O)C2N1Nc1ccc([N+](=O)[O-])cc1 (stereo not given)	-0.147
C=CCC(OC(C)=O)[C@@H]1[C@@H](N(Cc2ccc(-c3cccc(C(F)(F)F)c3)o2)C(=O)c2ccc(-c3ccccc3)cc2)c2cc(OCCCO)ccc2N1C(=O)c1ccc2ccccc2c1 (stereo not given in full)	0.677
C=C(CCCC)/C(=C/C[C@H](OC(C)=O)c1cccc(OCCO)c1)c1cnc2ccccc2c1	-0.205
OCCCC1=CC(c2ccc(CN3CCCC3)cc2)N(Cc2cccc(OC(F)(F)F)c2)CC1 (stereo not given)	-0.739
C=C(COC)C(=O)CC[C@H](OC(=O)c1cccnc1)c1ccc(OCCO)cc1	0.878
COc1ccc(C(O)C2C=CC3C(=O)N(c4ccccc4)C(=O)C3N2Nc2ccc(C#N)cc2)cc1OCc1ccccc1 (stereo not given)	-0.137
C=CCNC(=O)[C@H]1[C@@H]2C(=O)O[C@@H](c3ccccc3)[C@@H](c3ccccc3)N2[C@@H](c2ccc(OCCO)cc2)[C@]12C(=O)Nc1ccc(C#CC3(O)CCCCCC3)cc12	-0.819
CC[C@@H]1C=C(C(=O)O)[C@H](c2ccc(OC)cc2)N1S(=O)(=O)c1ccc(C)cc1	-0.168
O=C1C2C=CC(C(O)C3CCCCC3)N(n3cnnc3)C2C(=O)N1Cc1ccccc1 (stereo not given)	-0.0098
[N-]=[N+]=NCc1ccccc1[C@@H]1OC(c2ccc(OCCCO)cc2)=N[C@]1(Cc1ccccc1N=[N+]=[N-])C(=O)O	-1.11
COC(=O)c1cccc([C@H]2OC(=CC(=O)OC(C)C)C[C@@H](c3cccc(C(=O)OC)c3)O2)c1	-1.08
CN(C)CCCNC(=O)[C@@]1(Cc2ccccc2I)c2ccccc2C(=O)N(C2CCCCC2)[C@H]1c1ccc(CO)cc1	-1.01
O=C1NC(=O)C2C1C=CC(C(O)c1ccc(B(O)O)cc1)N2Nc1ccc(Cl)cc1Cl (stereo not given)	0.482
COC(=O)[C@@]1(Cc2ccccc2)[C@H]2c3cc(C(=O)N(C)C)n(CCO)c3C[C@H]2CN1C(=O)c1ccccc1	0.127
C=C(CCCC)C(=O)CC[C@H](OC(=O)c1ccccc1-c1ccccc1C(=O)O)c1ccc(OCCO)cc1	-0.346
O=C1OCCC=C[C@H]2OC34C=CCN(c5ccc6ccccc6c5)C(=O)[C@H]3N(CCO)C(=O)[C@@H]4C12 (stereo not given in full)	0.122
COc1cc(CO)cc(I)c1O[C@H]1C=C(C(=O)NCCO)C[C@@H]2O[C@H]12	-0.443
COCCOC(=O)N1C(=O)[C@@]2(c3cc(C#CCC(C(=O)OC)C(=O)OC)ccc31)[C@H](C(=O)Nc1nc3ccccc3s1)[C@H]1C(=O)O[C@H](c3ccccc3)[C@H](c3ccccc3)N1[C@@H]2c1ccc(OCCO)cc1	-0.708
CC(C)C[C@H]1NC(=O)C([C@@H](C)OCc2ccccc2)NC(=O)[C@@]23C(=O)N[C@@H](Cc4ccccc4)C2[C@H](C)[C@@]2(C)O[C@H]2C3/C=C/C/C=C\CNC1=O (stereo not given in full)	-0.872
C=C(COC)/C(=C/C[C@@H](OC(C)=O)c1ccccc1OCCO)c1cnc2ccccc2c1	0.328
COc1ccc([Si](C)(C)[C@@H]2[C@@H](CC(=O)N3CCC[C@H]3CO)O[C@]3(C(=O)N(Cc4ccc(N5CCOC5=O)cc4)c4ccccc43)[C@H]2C)cc1	-1.07
COC(=O)[C@@]1(Cc2ccccc2)[C@H]2c3cc(C(=O)N(C)C)n(CCSC(=N)N)c3C[C@H]2CN1C(=O)c1ccccc1	-0.889
